# Data taken from the supplement of paper PMC3334620.
# Whole data set: some 33,000 sequences, median “E-score (-0.5 to 0.5)” near -0.013, cut for the highest 2% near 0.3. The entries come from a sample that favours the highest values as a whole.
# Molecular target: T1, Msn1 (UniProt P22148)
# T1 sequence: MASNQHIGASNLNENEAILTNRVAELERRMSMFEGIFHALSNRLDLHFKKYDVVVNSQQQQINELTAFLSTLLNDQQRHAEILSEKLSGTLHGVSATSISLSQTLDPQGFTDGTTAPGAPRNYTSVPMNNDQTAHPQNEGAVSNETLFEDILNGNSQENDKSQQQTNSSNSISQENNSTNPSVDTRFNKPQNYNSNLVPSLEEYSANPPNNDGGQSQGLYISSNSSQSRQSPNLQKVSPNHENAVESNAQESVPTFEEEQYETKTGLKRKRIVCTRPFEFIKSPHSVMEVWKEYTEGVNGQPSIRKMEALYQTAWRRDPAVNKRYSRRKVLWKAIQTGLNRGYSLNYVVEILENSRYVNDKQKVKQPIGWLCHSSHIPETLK
# Assay: PBM E-score (8-mer binding enrichment) (E-score (-0.5 to 0.5)); higher = stronger / more preferred TF binding
# Settings: protein concentration: 200 nM; construct: GST-full length
# Procedure: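 Universal 'all 10-mer' protein binding microarrays (Agilent AMADID 015681) probed with GST-tagged S. cerevisiae TFs (full-length or DBD) made by in vitro transcription/translation (PURExpress), about 100-200 nM. Bound TF was detected with fluorescent anti-GST. Each ungapped 8-mer (which stands for itself and its reverse complement) is scored by the PBM enrichment score (E-score), a modified Wilcoxon-Mann-Whitney statistic from -0.5 to +0.5, computed with the Universal PBM Analysis Suite. Scale: above 0.35 generally sequence-specific binding.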
row,Sequence,PBM E-score
1,GTCCTACA,0.385
2,GAGCTCGC,-0.0509
3,GACATGGA,0.342
4,TACAAAAA,0.264
5,CAGAGACA,0.204
6,CCTTTGTA,0.163
7,AGGACTAT,-0.131
8,ACAAAAAC,0.319
9,CCGCTCGA,-0.143
10,GTTGAGGA,-0.00729
11,ACAAACGC,0.172
12,ACCGATAG,0.0834
13,ACAGGTGG,-0.0714
14,TACACATA,0.0567
15,AGAATGTG,-0.172
16,TACAAACA,0.301
17,GTACAAAA,0.416
18,GTAGACAC,0.0944
19,ATTTGCAA,0.103
20,AGTTACAT,-0.0774
21,ACTCTCCG,-0.11
22,ACAATACG,0.0932
23,AACTGAGT,-0.00489
24,ACATGGAC,0.326
25,CAGCACAG,0.00522

row,Sequence,PBM E-score
1,CACGGCTG,-0.156
2,TAAGACAA,0.395
3,GTCTCAAC,0.136
4,CCTTGCCG,-0.0395
5,CATTACGG,0.0771
6,CGACAATC,0.113
7,AAGACATA,0.382
8,TATATGCA,0.102
9,ACATTGTC,0.411
10,CAAATGTA,0.276
11,AAGCGAGA,-0.127
12,ACACGGAG,0.00035
13,TAAGGACA,0.481
14,AGACTTGC,-0.136
15,AGGTGCCC,-0.275
16,CTCGGACA,0.44
17,CATGTCTC,0.343
18,AGCGAACG,-0.274
19,GCATGACA,0.199
20,CCGTGTCC,0.413
21,ATTAAAAC,0.156
22,AAACGCCT,-0.0244
23,CTAGTGGA,-0.211
24,ACGAGTAT,-0.134
25,ATGAGACA,0.358

row,Sequence,PBM E-score
1,AATTGTAG,0.167
2,GACAGAAA,0.291
3,CGGGAGGA,-0.0135
4,CACGGACC,0.0127
5,ATAGGACG,0.242
6,ACGACACT,0.123
7,ATAGACAT,0.428
8,ACCGTCTA,-0.11
9,ACGTCTGG,0.154
10,AACCTTCT,-0.205
11,GGTCCTAA,0.18
12,CATACTCA,0.0936
13,GAGACATC,0.265
14,GATCCTTA,-0.107
15,ACGTCGCG,0.138
16,AAAAGTAT,0.17
17,AGACACGA,0.158
18,CTGGACAG,0.0403
19,AGACAAAC,0.446
20,AACAAGAC,0.135
21,CTATGACA,0.375
22,AGAGTTAT,-0.0142
23,CTCTCCCC,-0.213
24,ATATTTTG,0.176
25,CAGGACAG,0.259

row,Sequence,PBM E-score
1,AATTTAAT,0.298
2,ACATTTTC,0.337
3,CAGGTTGG,-0.102
4,AAAGATCC,-0.12
5,CCGCTGAG,0.00458
6,AATGACAA,0.29
7,GTGGACTA,0.144
8,GTTTAATA,0.315
9,CTGACAAC,0.108
10,AATTGTTC,0.245
11,ACCAGTCA,-0.0816
12,GCTTGTAC,0.267
13,CGACACAC,0.0525
14,ACAATTGA,0.257
15,GAGGACTC,-0.078
16,CTCTGAGA,-0.0856
17,AGATCTGC,0.0313
18,ACAGACAG,0.222
19,ATTTCTCG,0.255
20,CTGTCCGC,0.114
21,TACAGGAA,0.0582
22,GGACATAC,0.48
23,GATGGGGA,-0.143
24,CGCTGACG,-0.24
25,ATACCATA,0.0438

row,Sequence,PBM E-score
1,AGAGCTCT,-0.265
2,AAAACCTG,0.0428
3,AACGGATA,0.18
4,CCAATGTA,0.0173
5,GTTGGACA,0.437
6,CTCTTGTC,0.339
7,AAAATTAA,0.187
8,ATTAGACA,0.295
9,AAGCTGCG,0.00828
10,ACCGCCAG,-0.04
11,GGTGCGGA,-0.047
12,TAAATCCA,0.0101
13,CCACCAAC,-0.0306
14,GATGTCGA,0.0163
15,GTGAGAGA,-0.0903
16,AACATTAC,-0.108
17,CTGGGCCC,-0.252
18,AAAAGTCC,0.467
19,GATTGGAC,0.109
20,AAGACAGA,0.216
21,CGAAGCAC,0.0622
22,CATATTCC,0.0363
23,CTGACATA,0.269
24,AATGTCGG,0.33
25,CCACATTA,-0.107

row,Sequence,PBM E-score
1,ATCCGGGA,-0.0993
2,ATCAGGAG,-0.0236
3,AGGGACAC,0.45
4,GTAGGAGA,-0.204
5,CAACGACA,0.307
6,GCCGACGC,0.0201
7,ACAAAACC,0.239
8,AAGGACCT,0.0694
9,AACAGCGG,-0.0502
10,AGTCGAGA,0.0774
11,AGATTGTG,-0.0281
12,AGTCTTGC,-0.0197
13,ACTGGCAA,0.0309
14,GCACATTA,-0.0601
15,CCTGGACA,0.417
16,AACAAAAA,0.15
17,ATCACAAT,-0.035
18,ACTGAAGC,-0.0558
19,ACAACGGA,0.304
20,AAGCCAAG,-0.237
21,AAAACAAT,0.127
22,GATCAGAC,-0.195
23,ACAGTACA,0.189
24,TCGGCCGA,0.31
25,CACAGACG,-0.0835

row,Sequence,PBM E-score
1,CGGGGCCA,-0.157
2,CGACTTCA,0.0948
3,GAATTGCC,0.0969
4,ATAGTTTG,0.274
5,CCTATCTA,-0.0647
6,CGCGGTGC,-0.123
7,CGGGACTC,0.0112
8,ATATTGTC,0.427
9,CCCCAGCC,-0.271
10,AACATGTC,0.401
11,GACATTCC,0.456
12,ACGTTCAG,-0.0415
13,ACGGGCAG,-0.0886
14,AAGTGTCC,0.366
15,GGGACCAA,-0.0643
16,CCAGTACA,0.177
17,AATGACAT,0.42
18,AGAAATAT,0.181
19,GATCTTAC,0.00117
20,ACAATACA,0.0447
21,AATTCAGG,0.109
22,GCGGTACA,0.0441
23,AACAAAAC,0.199
